PubChem BioAssay (Tox21)
Inconclusive results are not listed. Active and inactive are the calls of the source. The call rests on the fitted dose curve.

Test: qHTS assay to identify small molecule agonists of the NFkB signaling pathway - cell viability counter screen (AID 1159515); further: nearly all actives have a fitted effect of over 55% in size
Details: NFkB-bla ME-180 viability, CellTiter-Glo luminescence, 5 h; series mostly up to 61 µM
Description: National Center for Advancing Translational Sciences [NCATS]
NIH Chemical Genomics Center [NCGC]
U.S. Environmental Protection Agency [EPA]
National Institutes of Environmental Health Sciences [NIEHS]
National Toxicology Program [NTP]
U.S. Food and Drug Administration [FDA]
Transcription factors and their stimulated target gene expression play pivotal roles across many cellular processes including responses to environmental stimuli. Proper regulation of associated pathways is critical to maintain cell health and function. Constitutive activation of transcription factor pathways has been implicated in tumors as it may block cellular functions such as apoptosis and lead to invasion and metastasis. One important transcription factor that stimulates gene expression in response to cytokines, UV radiation, and other stimuli is nuclear factor-kappa B (NFkB). To measure activation of the NFkB pathway, the CellSensor NFkB-bla ME-180 cell line (Life Technologies, Carlsbad, CA) that stably expresses beta-lactamase reporter gene under the regulation of a NF-kB response element was used. This assay allows measurement of the NFkB pathway activity induced by compounds in a ME-180 cell line. This system quantitates NF-kB activity using a FRET-based assay system where beta-lactamase expression disrupts FRET, allowing for fluorescent measurement of activity. This cell line has been used to screen the Tox21 10K compound library and to identify compounds that induce the NFkB pathway activity. The cytotoxicity of the Tox21 compound library against the NFkB-bla ME-180 cell line was tested in parallel by measuring cell viability using the CellTiter-Glo assay in the same wells.
Tox21 Assay Protocol Summary:
NFkB-bla ME-180 cells were dispensed at 2,000 cells/6 uL of assay medium per well into black wall/clear-bottom 1536-well plates using a Multidrop Combi (ThermoFisher Scientific, Waltham, MA) dispenser. After the assay plates were incubated at 37 C and 5% CO2 for an overnight, 23 nL of compounds dissolved in DMSO, positive controls or DMSO only was transferred to the assay plate by a Pintool station (Kalypsys, San Diego, CA). The assay plates were incubated at 37 C and 5% CO2 for 5 hr. One uL of LiveBLAzer B/G FRET substrate (Life Technologies) was added using a Flying Reagent Dispenser (Aurora Discovery, San Diego, CA) and the plates were incubated at room temperature for 1.5 hr. Fluorescence intensity (405 nm excitation, 460 nm and 530 nm emissions) was measured using an Envision plate reader (PerkinElmer, Shelton, CT). For cytotoxicity, 3 ul/well of CellTiter-Glo reagent was added into the assay plates using an FRD. After 30 min incubation at room temperature, the luminescence intensity was measured using a ViewLux plate reader (PerkinElmer).

Structure (SMILES)	outcome
COc1ccc(N)c(C)c1	inactive
CC(=O)CCC=C(C)C	inactive
CCCCCCCCCCCC(=O)OC	inactive
CC1(C)S[C@@H]2[C@H](NC(=O)COc3ccccc3)C(=O)N2[C@H]1C(=O)O	inactive
CC(C)=CCl	inactive
COc1cc(OC)c(C(=O)CCCN2CCCC2)c(OC)c1	inactive
CC(C)(C)c1cc(Cc2cc(C(C)(C)C)c(O)c(C(C)(C)C)c2)cc(C(C)(C)C)c1O	inactive
CCCCCCCCCCO	inactive
CCOC(=O)c1ccc(N)cc1	inactive
C=C(C)C(=O)OCC(C)C	inactive
O=S(=O)(O)c1ccc(N=Nc2c(O)ccc3cc(S(=O)(=O)O)ccc23)cc1	inactive
OCc1cccc(Oc2ccccc2)c1	inactive
CCCCCCCCCCCCCCCCO	inactive
CC(C)OC(=O)COc1ccc(Cl)cc1Cl	inactive
Clc1ccccn1	inactive
O=C(O)c1cc2ccccc2cc1O	inactive
CNC(=O)Oc1ccc2c(c1)[C@]1(C)CCN(C)[C@@H]1N2C	inactive
CCCCCCCCCCN	inactive
CC(C)(C#N)c1cc(Cn2cncn2)cc(C(C)(C)C#N)c1	inactive
C=Cc1ccc(C)cc1	inactive

Structure (SMILES)	outcome
CCCCCCCO	inactive
c1ccc(Oc2ccccc2)cc1	inactive
C[C@]12CCC(=O)C=C1CC[C@@H]1[C@@H]2[C@@H](O)C[C@@]2(C)[C@H]1CC[C@]2(O)C(=O)CO	inactive
CCNc1cccc(C)c1	inactive
O=C(O)CCCCCCCCC(=O)O	inactive
O=C(O)/C=C/C(=O)O	inactive
CC(C)c1cccc(C(C)C)c1	inactive
Nc1nc(N)nc(-c2ccccc2)n1	inactive
O=C1c2ccccc2CCc2ccccc21	inactive
NC(=S)NNC(N)=S	inactive
COc1ccc(CCC(C)=O)cc1	inactive
CC(=O)CC(C)(C)O	inactive
CCO[Si](CCCN)(OCC)OCC	inactive
O=C(OCC1CCC2OC2C1)C1CCC2OC2C1 (stereo not given)	inactive
CC(=O)Oc1ccc(C)cc1	inactive
CC(=O)OCCOC(C)=O	inactive
CCCCCC(=O)O	inactive
COC(=O)CCCC(=O)OC	inactive
Cc1ccc2ncccc2c1	inactive
O=C(O)c1ccc(C(=O)O)c(C(=O)O)c1	inactive
